Measurements as given in PubChem BioAssay (EPA / NIEHS).
Results filed as inconclusive are left out. Calls of active or inactive are those of the source. The calls were made as follows, unless noted: active = hit-call score of the fitted dose curve at least 0.9, where 1 is the maximum; inconclusive = response in the unintended direction; inactive = score below 0.9.

Experiments:
[1] = CEETOX_H295R_CORTIC_noMTC: CeeTox H295R High-throughput Steroidogenesis Assay for Corticosterone (CORTIC), maximum tolerated concentration (MTC) filtered results only (AID 2283917; active = hit-call score of the fitted dose curve at least 0.9, where 1 is the maximum; inactive = score below 0.9); settings: actives raise or lower the signal
Method in brief: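 H295R adrenal cells pre-stimulated 48 h with 10 uM forskolin, then exposed 48 h to chemical in 0.1% DMSO; corticosterone in medium quantified by HPLC-MS/MS, fitted bidirectionally versus DMSO without MTT-based concentration filtering.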

[2] = CEETOX_H295R_DOC_noMTC: CeeTox H295R High-throughput Steroidogenesis Assay for DOC, maximum tolerated concentration (MTC) filtered results only (AID 2283918; active = hit-call score of the fitted dose curve at least 0.9, where 1 is the maximum; inactive = score below 0.9); settings: actives raise or lower the signal
Method in brief: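 H295R cells prestimulated 48 h with 10 uM forskolin, then exposed 48 h to chemical in 0.1% DMSO. 11-Deoxycorticosterone in medium measured by MTBE extraction and HPLC-MS/MS; bidirectional fit vs DMSO, no MTC filter.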

[3] = CEETOX_H295R_PROG_noMTC: CeeTox H295R High-throughput Steroidogenesis Assay for Progesterone (PROG), maximum tolerated concentration (MTC) filtered results only (AID 2283920; active = hit-call score of the fitted dose curve at least 0.9, where 1 is the maximum; inactive = score below 0.9); settings: actives raise or lower the signal
Method in brief: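 H295R cells, prestimulated 48 h with 10 uM forskolin, exposed 48 h to chemical in 0.1% DMSO. Medium progesterone quantified by MTBE extraction and HPLC-MS/MS; bidirectional fit versus DMSO, concentrations not MTT-filtered.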

[4] = CEETOX_H295R_TESTO_noMTC: CeeTox H295R High-throughput Steroidogenesis Assay for Testosterone (TESTO), maximum tolerated concentration (MTC) filtered results only (AID 2283924; active = hit-call score of the fitted dose curve at least 0.9, where 1 is the maximum; inactive = score below 0.9); settings: actives raise or lower the signal
Method in brief: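 H295R cells prestimulated 48 h with 10 uM forskolin, then exposed 48 h to chemicals in 0.1% DMSO final. Testosterone in medium quantified by MTBE extraction and HPLC-MS/MS; bidirectional fit versus DMSO, concentrations […] filtered by MTT-based maximum tolerated concentration.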

[5] = TOX21_PR_BLA_Followup_Agonist_viability: Viability Assessment in the Tox21 HEK293 Progesterone Receptor (PR) Agonism Beta-lactamase Follow-Up Assay (AID 2283935);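 also: cells exposed to compound for 16 hr at 37 °C; signal loss means lower viability so actives are cytotoxic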
Method in brief: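 HEK293T PR-UAS-bla, 3,000 cells/well, 2% CS-FBS; 6 hr pre-incubation; cpd in DMSO, 16 hr 37C; LiveBLAzer 2 hr RT, then CellTiter-Glo 30 min RT, luminescence. Decrease = lost viability.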

[6] = TOX21_PR_BLA_Followup_Antagonist_viability: Viability Assessment in the Tox21 HEK293 Progesterone Receptor (PR) Antagonism Beta-lactamase Follow-Up Assay (AID 2283936);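 also: hits lower the luminescence signal meaning cytotoxicity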
Method in brief: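 PR-UAS-bla HEK293T cells (3,000/well, 2% charcoal-stripped FBS) given compound plus R5020 agonist, 16 h at 37C. CellTiter-Glo added after bla read, 30 min at room temperature; luminescence loss indicates cytotoxicity.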

PGR (gene 5241) [7] = molecular target: PGR (gene 5241) (UniProt P06401); experiment: TOX21_PR_LUC_Followup_Antagonist: Tox21 HEK293 Progesterone Receptor (PR) Antagonism Luciferase Follow-Up Assay (AID 2283938);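 also: curve fitted upward as signal gain over DMSO baseline despite antagonist label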
Method in brief: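 HEK293-PR-A-luc cells, 3,000/well, preincubated 5 h at 37C before compound addition in DMSO; 16 h compound exposure at 37C. ONE-Glo luciferase luminescence read after 30 min at room temperature, fitted relative to DMSO baseline.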

[8] = TOX21_PR_LUC_Followup_Antagonist_viability: Viability Assessment in the Tox21 HEK293 Progesterone Receptor (PR) Antagonism Luciferase Follow-Up Assay (AID 2283940)
Method in brief: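 Multiplexed viability counter-screen: after 5 days in charcoal-stripped-FBS medium, HEK293-PR-A-luc cells are plated, pinned with DMSO-dissolved compounds for 16 h at 37C, and ATP content is quantified luminescently via CellTiter-Glo.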

[9] = TOX21_PR_LUC_Followup_Agonist_viability: Viability Assessment in the Tox21 HEK293 Progesterone Receptor (PR) Agonism Luciferase Follow-Up Assay (AID 2283941);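 also: loss of signal means cytotoxicity so actives lower viability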
Method in brief: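 Cells were kept 5 days in charcoal-stripped serum medium before plating HEK293-PR-A-luc at 3,000 cells/well. After 5 h they received DMSO-dissolved compound and incubated 16 h at 37C. Viability was taken from CellTiter-Glo ATP luminescence.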

THRA (gene 7067) = THRA (gene 7067) (UniProt P10827); experiment: TOX21_TRA_COA_Agonist_Followup_ratio: Tox21 Thyroid Hormone Receptor alpha Agonism through Coactivator Recruitment Follow-Up Assay, Ratio (AID 2283948; active = hit-call score of the fitted dose curve at least 0.9, where 1 is the maximum; inactive = score below 0.9)
Method in brief: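 Cell-free TR-FRET: GST-tagged TRα LBD (2.5 nM) with 0.10% BSA and compound, then fluorescein-SRC-2 peptide (200 nM) and Tb-anti-GST antibody (2 nM). Readout 520:495 nm ratio (ex 340 nm), normalized to DMSO (0%) and T3 (100%).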

[10] = TOX21_TRB_BLA_Agonist_Followup_viability: Viability Assessment in the Tox21 Thyroid Hormone Receptor beta Agonism Beta-lactamase (BLA) Follow-Up Assay (AID 2283956)
Method in brief: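 TRb-bla HEK293T cells (GAL4-DBD/human TRb LBD) in 2% charcoal-stripped FBS medium were exposed 18 h at 37C to 11 concentrations in triplicate. CellTiter-Glo ATP luminescence was read after 30 min at room temperature, with bidirectional fitting against DMSO.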

THRB (gene 7068) = THRB (gene 7068) (UniProt P10828); experiment: TOX21_TRB_COA_Agonist_Followup_ratio: Tox21 Thyroid Hormone Receptor beta Agonism through Coactivator Recruitment Follow-Up Assay, Ratio (AID 2283963; active = hit-call score of the fitted dose curve at least 0.9, where 1 is the maximum; inactive = score below 0.9)
Method in brief: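 Signal is the 520/495 nm emission ratio (excitation 340 nm), scaled between DMSO-only wells as 0% and T3 wells as 100%. It reflects fluorescein-labeled SRC-2 peptide recruitment to GST-TRβ ligand-binding domain detected via terbium anti-GST antibody.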

[11] = molecular target: Retinoic acid receptor RXR-alpha (Homo sapiens) (UniProt P19793); experiment: TOX21_TR_RXR_BLA_Agonist_Followup_ratio: Tox21 Thyroid Hormone Receptor beta Retinoid X Receptor alpha (RXRa) Agonism Beta-lactamase (BLA) Follow-Up Assay, Ratio (AID 2283968)
Method in brief: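 HEK293T RXRa-bla, qHTS; cpd 11-pt conc. in triplicate, 16 h 37C/5% CO2; CCF4-AM 2 h RT; ratio 460:530 nm; agonist direction vs DMSO; 9-cis retinoic acid as positive control.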

[12] = TOX21_TR_RXR_BLA_Agonist_Followup_viability: Viability Assessment in the Tox21 Thyroid Hormone Receptor beta Retinoid X Receptor alpha (RXRa) Agonism Beta-lactamase (BLA) Follow-Up Assay (AID 2283970)
Method in brief: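 Cells: HEK293T RXRa-UAS-bla, 2,500/well; medium phenol red-free DMEM + 2% charcoal-stripped FBS; 16h, 37C/5% CO2; qHTS concentration series. Read: CellTiter-Glo luminescence (ATP); bidirectional fit, DMSO = baseline.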

[13] = CEETOX_H295R_ESTRADIOL_noMTC: CeeTox H295R High-throughput Steroidogenesis Assay for Estradiol, maximum tolerated concentration (MTC) filtered results only (AID 2283919; active = hit-call score of the fitted dose curve at least 0.9, where 1 is the maximum; inactive = score below 0.9); settings: actives raise or lower the signal
Method in brief: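 H295R human adrenal cells pre-stimulated 48 h with 10 uM forskolin, then exposed 48 h to chemical (0.1% DMSO final). Estradiol in medium measured by HPLC-MS/MS after MTBE extraction and dansyl derivatization; bidirectional fit versus DMSO, concentrations not MTT-filtered.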

[14] = CEETOX_H295R_ESTRONE_noMTC: CeeTox H295R High-throughput Steroidogenesis Assay for Estrone, maximum tolerated concentration (MTC) filtered results only (AID 2283921; active = hit-call score of the fitted dose curve at least 0.9, where 1 is the maximum; inactive = score below 0.9); settings: actives raise or lower the signal
Method in brief: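 H295R cells prestimulated 48 h with 10 uM forskolin, then exposed 48 h to chemical in 0.1% DMSO; medium estrone measured by HPLC-MS/MS after MTBE extraction and dansyl derivatization, fitted bidirectionally versus DMSO without MTT-based MTC filtering.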

PGR (gene 5241) [15] = molecular target: PGR (gene 5241) (UniProt P06401); experiment: TOX21_PR_LUC_Followup_Agonist: Tox21 HEK293 Progesterone Receptor (PR) Agonism Luciferase Follow-Up Assay (AID 2283937; active = hit-call score of the fitted dose curve at least 0.9, where 1 is the maximum; inactive = score below 0.9)
Method in brief: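 Cells: HEK293-PR-A-luc, 3,000/well, 10% charcoal-stripped FBS assay medium. Compound added after 5 h; 16 h, 37C, 0% CO2. ONE-Glo luciferase, luminescence. Positive fit vs DMSO.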

PGR (gene 5241) [16] = molecular target: PGR (gene 5241) (UniProt P06401); experiment: TOX21_PR_BLA_Followup_Agonist_ratio: Tox21 HEK293 Progesterone Receptor (PR) Agonism Beta-lactamase Follow-Up Assay, Ratio (AID 2283933)
Method in brief: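 HEK293T PR-UAS-bla, 2% CS-FBS; 6 hr preincubation, cpd/DMSO pinned, 16 hr 37C/5% CO2; LiveBLAzer B/G 2 hr RT; FRET ch2/ch1 ratio, agonist direction vs DMSO. Viability by CellTiter-Glo in same wells.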

Measured: AC50

PGR (gene 5241), sequence (P06401 whole entry, looked up): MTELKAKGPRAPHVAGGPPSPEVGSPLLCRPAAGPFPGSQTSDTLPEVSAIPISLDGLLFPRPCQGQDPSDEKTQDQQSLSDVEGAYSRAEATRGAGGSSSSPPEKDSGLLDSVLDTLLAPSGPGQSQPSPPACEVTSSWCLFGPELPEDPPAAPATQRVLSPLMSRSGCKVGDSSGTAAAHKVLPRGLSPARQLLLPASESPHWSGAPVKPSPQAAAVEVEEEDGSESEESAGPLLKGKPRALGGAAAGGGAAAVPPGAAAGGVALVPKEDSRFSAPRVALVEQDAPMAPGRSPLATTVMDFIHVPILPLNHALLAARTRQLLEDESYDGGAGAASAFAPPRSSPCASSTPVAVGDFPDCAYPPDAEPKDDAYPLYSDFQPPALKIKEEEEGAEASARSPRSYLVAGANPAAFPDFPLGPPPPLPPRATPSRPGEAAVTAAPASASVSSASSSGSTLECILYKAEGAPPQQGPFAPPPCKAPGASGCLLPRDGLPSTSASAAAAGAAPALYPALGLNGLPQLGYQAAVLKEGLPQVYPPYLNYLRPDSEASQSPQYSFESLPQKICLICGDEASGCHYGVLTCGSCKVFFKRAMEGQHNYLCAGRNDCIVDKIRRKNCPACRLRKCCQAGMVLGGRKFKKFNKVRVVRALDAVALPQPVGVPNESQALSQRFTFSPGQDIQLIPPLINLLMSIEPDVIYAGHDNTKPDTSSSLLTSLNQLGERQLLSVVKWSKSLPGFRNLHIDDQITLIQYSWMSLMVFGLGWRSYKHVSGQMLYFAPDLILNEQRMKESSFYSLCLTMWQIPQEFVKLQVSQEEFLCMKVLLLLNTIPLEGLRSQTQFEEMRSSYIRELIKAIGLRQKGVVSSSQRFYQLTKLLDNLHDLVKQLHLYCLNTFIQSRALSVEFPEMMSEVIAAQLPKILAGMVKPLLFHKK
THRB (gene 7068), sequence (P10828 whole entry, looked up, the tested form may be a part): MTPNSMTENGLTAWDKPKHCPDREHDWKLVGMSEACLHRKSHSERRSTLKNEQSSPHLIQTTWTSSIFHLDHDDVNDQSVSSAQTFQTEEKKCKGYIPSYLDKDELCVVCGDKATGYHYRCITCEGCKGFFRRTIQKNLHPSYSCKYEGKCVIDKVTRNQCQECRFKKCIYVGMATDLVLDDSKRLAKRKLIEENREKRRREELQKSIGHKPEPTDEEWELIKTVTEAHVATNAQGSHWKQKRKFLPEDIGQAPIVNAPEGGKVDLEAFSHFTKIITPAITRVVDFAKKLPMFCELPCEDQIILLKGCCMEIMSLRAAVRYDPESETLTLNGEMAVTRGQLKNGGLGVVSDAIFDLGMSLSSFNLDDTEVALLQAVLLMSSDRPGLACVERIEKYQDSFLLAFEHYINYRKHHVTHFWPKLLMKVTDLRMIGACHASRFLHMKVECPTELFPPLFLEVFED
Retinoic acid receptor RXR-alpha (Homo sapiens), sequence (P19793 whole entry, looked up): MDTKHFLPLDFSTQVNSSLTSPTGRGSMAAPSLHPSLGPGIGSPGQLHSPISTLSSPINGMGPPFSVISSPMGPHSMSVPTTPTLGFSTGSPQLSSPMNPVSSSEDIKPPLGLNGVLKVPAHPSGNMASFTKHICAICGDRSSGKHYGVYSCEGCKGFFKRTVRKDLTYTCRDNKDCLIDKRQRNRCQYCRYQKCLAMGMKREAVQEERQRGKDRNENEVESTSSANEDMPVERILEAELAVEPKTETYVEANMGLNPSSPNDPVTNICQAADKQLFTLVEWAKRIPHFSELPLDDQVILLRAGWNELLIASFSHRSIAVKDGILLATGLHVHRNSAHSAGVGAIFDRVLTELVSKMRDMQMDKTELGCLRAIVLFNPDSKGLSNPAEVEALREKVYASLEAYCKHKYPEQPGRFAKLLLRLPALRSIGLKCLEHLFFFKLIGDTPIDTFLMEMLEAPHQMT
THRA (gene 7067), sequence (P10827 whole entry, looked up, the tested form may be a part): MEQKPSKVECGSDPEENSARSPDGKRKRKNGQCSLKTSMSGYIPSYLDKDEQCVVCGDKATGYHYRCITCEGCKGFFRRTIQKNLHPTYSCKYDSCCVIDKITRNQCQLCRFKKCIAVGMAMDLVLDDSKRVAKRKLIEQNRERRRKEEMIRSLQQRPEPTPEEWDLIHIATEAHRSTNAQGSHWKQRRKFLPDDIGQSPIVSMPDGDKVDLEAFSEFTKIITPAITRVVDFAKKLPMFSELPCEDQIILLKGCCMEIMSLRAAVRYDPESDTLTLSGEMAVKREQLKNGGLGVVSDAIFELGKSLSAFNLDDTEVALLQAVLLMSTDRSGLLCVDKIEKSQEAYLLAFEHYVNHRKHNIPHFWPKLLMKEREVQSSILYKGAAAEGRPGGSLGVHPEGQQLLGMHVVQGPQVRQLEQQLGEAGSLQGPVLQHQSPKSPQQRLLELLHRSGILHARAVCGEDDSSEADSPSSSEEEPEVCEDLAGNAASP

CCC1(c2ccc(N)cc2)CCC(=O)NC1=O (stereo not drawn)
inactive: [1] | [2] | [3] | [4]

O=C(OC1CCCCC1)c1ccccc1C(=O)OC1CCCCC1
inactive: [1] | [3]
active: [2] 13.5 µM

Oc1ccc(-c2ccccc2)cc1
inactive: [5] | [6] | [8]
active: PGR (gene 5241) [7] 33 µM

Nc1ccc(-c2ccc(N)c(Cl)c2)cc1Cl
active: PGR (gene 5241) [7] 6.09 µM
inactive: [5] | [6] | [8] | [9]

CC1(C)CCC(Cc2ccc(Cl)cc2)C1(O)Cn1cncn1 (stereo not drawn)
inactive: [5] | [6] | [8] | [9]
active: PGR (gene 5241) [7] 21.6 µM

CC(C)(OO)c1ccccc1
inactive: THRA (gene 7067) | [10] | THRB (gene 7068) | [11] | [12]

Cn1sc(Cl)cc1=O
inactive: [1] | [2] | [13] | [3] | [14]

C[C@H]1CCCC(=O)CCC/C=C/c2cc(O)cc(O)c2C(=O)O1
inactive: [13] | [5] | [6] | PGR (gene 5241) [15] | PGR (gene 5241) [7] | [8] | [9]
active: [3] 3.94 µM | [14] 36.3 µM | [4] 82.8 µM

O=C1C2(Cl)C3(Cl)C4(Cl)C(Cl)(Cl)C5(Cl)C3(Cl)C1(Cl)C5(Cl)C24Cl (stereo not drawn)
inactive: PGR (gene 5241) [16] | [6] | PGR (gene 5241) [15] | [8] | [9]
active: [5] 66.2 µM | PGR (gene 5241) [7] 33.8 µM
